Screening data as filed in PubChem BioAssay.
IDE exosite FP – exo-site inhibitors of human insulin-degrading enzyme; P14735; purified IDE, FL-6b probe fluorescence polarization; stronger effect = lower value; z-score at 20 µM; 17,000 tested, 6.3% active;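 active = z-score of -3 or lower, meaning strong loss of probe binding signal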;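 also: His-tagged human IDE residues 42-1019 made in E. coli with 30 nM FL-6b probe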
Target sequence (P14735 42-1019 limits assumed): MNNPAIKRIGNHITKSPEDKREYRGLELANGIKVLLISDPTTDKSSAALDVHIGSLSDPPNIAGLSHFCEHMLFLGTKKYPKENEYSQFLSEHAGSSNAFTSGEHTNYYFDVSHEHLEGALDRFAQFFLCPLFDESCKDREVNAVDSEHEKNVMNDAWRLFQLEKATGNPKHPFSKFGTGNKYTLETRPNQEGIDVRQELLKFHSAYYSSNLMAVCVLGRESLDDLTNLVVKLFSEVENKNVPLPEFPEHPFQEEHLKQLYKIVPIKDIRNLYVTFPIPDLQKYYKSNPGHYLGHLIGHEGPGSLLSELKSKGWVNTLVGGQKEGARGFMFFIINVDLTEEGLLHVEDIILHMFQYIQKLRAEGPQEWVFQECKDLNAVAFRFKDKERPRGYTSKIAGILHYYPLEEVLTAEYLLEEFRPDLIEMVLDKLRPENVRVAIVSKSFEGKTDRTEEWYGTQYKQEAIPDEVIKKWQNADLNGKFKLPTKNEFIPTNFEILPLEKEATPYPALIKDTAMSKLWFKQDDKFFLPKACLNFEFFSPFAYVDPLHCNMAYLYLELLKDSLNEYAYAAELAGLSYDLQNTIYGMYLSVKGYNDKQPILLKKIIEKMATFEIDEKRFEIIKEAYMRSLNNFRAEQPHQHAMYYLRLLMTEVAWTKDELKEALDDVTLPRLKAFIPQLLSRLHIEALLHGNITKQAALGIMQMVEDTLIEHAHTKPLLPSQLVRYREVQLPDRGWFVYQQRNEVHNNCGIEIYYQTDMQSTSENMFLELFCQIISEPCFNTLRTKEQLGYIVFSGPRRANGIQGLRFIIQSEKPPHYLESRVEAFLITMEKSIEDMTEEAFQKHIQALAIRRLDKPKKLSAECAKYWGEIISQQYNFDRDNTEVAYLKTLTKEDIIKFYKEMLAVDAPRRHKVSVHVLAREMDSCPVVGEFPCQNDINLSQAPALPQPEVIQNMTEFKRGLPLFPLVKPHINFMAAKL
Starred values were filed as active, the others as inactive; ! = not confirmed by another sample. Only a selection was taken, and hits are over-represented in it overall.

SMILES | IDE exosite FP
CCCNC(=O)N1CC(=O)N2[C@H](C1)[C@@H](c1ccc(C#Cc3cccc(OC)c3)cc1)[C@@H]2CO | 0.17
COCC(=O)N1CCCCN2[C@@H](CO)[C@H](c3ccc(C#Cc4cccnc4)cc3)[C@@H]2C1 | -6.3*
COCC#Cc1ccc([C@@H]2[C@@H](C#N)N(C(=O)NC3CCCC3)[C@@H]2CO)cc1 | 0.24
COCC#Cc1ccc([C@H]2[C@@H](CO)N3C(=O)CN(C(=O)C4CCOCC4)C[C@H]23)cc1 | 5.2
C[C@@H]1CN([C@@H](C)CO)C(=O)c2cc(NC(=O)Nc3cccc4ccccc34)ccc2O[C@@H](C)CCCCO[C@@H]1CN(C)S(=O)(=O)c1cn(C)cn1 | -3.9*
COc1cccc(S(=O)(=O)N2CCCCN3[C@@H](CO)[C@@H](c4ccc(-c5cncnc5)cc4)[C@@H]3C2)c1 | -0.24
COc1ccc([C@@H]2C/C=C\C[C@@H](c3cccc(Cl)c3)NC(=O)[C@@H](c3ccccc3)CC(=O)N2)c(OC)c1 | -0.44
O=C(C1CC1)N1CC(=O)N2[C@@H](CO)[C@@H](c3ccc(C#CC4CCCC4)cc3)[C@@H]2C1 | 2.5
COC(=O)c1ccc(CN2CC(=O)N3[C@H](CO)[C@H](c4ccc(-c5ccccc5)cc4)[C@@H]3C2)cc1 | 2.6
N#C[C@H]1[C@@H](c2ccccc2C2=CCCC2)[C@@H](CO)N1C(=O)C1CCC1 | 2.6
O=C(Cc1ccccn1)N1CC(=O)N2[C@H](CO)[C@@H](c3ccc(-c4ccccc4)cc3)[C@H]2C1 | -0.4
COc1ccc(S(=O)(=O)Nc2ccc3c(c2)C(=O)N([C@H](C)CO)C[C@@H](C)[C@@H](CN(C)C(=O)Nc2c(C)noc2C)OCCCC[C@@H](C)O3)cc1 | 0.88
C/C=C/c1ccc2c(c1)[C@H]1[C@H](CCN1C(=O)c1ccc3c(c1)OCO3)[C@H](CO)N2 | -0.7
C/C=C/c1ccc(C2[C@H]3CNC[C@@H]2N3S(C)(=O)=O)cc1 (stereo partly specified) | -0.18
CC(=O)N1CCCCN2[C@H](CO)[C@H](c3ccc(C#Cc4ccccc4F)cc3)[C@H]2C1 | -7.3*
N#C[C@H]1[C@@H](c2ccc(-c3ccncc3)cc2)[C@@H](CO)N1C(=O)C1CCCCC1 | 3.7
COc1cc(CN2CC3(CCN(S(=O)(=O)c4cn(C)cn4)CC3)c3c(n(C)c4cc(OC)ccc34)[C@H]2CO)cc(OC)c1 | -2.5
O=C(Cc1ccccc1)N1CC(=O)N2[C@@H](CO)[C@H](c3ccc(C#Cc4ccccc4)cc3)[C@@H]2C1 | -2.8
COc1cccc(C#Cc2ccc([C@@H]3[C@H](CO)N4C(=O)CN(C(=O)c5ccccc5)C[C@@H]34)cc2)c1 | -1.8
O=C(Cc1cccnc1)N1CC(=O)N2[C@@H](CO)[C@H](c3ccc(-c4cccc(F)c4)cc3)[C@@H]2C1 | -1.9
O=C(Nc1cccc(Cl)c1)N1[C@@H]2CNC[C@H]1C2c1ccc(/C=C/c2ccccc2)cc1 (stereo partly specified) | -0.29
COCC#Cc1ccc([C@@H]2[C@H](CO)N3CCCCN(C(=O)COC)C[C@@H]23)cc1 | 1.8
C/C=C/c1ccc([C@@H]2[C@H](CO)N[C@H]2CN(C(=O)c2ccccc2F)C(C)C)cc1 | 0.85
O=C(C[C@H]1CC[C@H]2[C@@H](COC[C@@H](O)CN2C(=O)c2ccc3c(c2)OCO3)O1)NC1CCC1 | 0.014
CCC(=O)N1[C@H](CO)[C@@H](c2ccccc2-c2cccc(C)c2)[C@@H]1C#N | 0.81
SMILES | IDE exosite FP
Cc1cccc(-c2ccc([C@@H]3[C@@H](CO)N4CCCCN(Cc5cncnc5)C[C@H]34)cc2)c1 | -4.6*
OC[C@H]1[C@H](c2ccc(C#Cc3ccccc3F)cc2)[C@H]2CN(CC3CCOCC3)CCCCN21 | -0.28
O=C(c1ccccc1)N1CC(=O)N2[C@H](CO)[C@@H](c3ccc(C#CCC4CCCC4)cc3)[C@@H]2C1 | 3.4
O=C(Nc1ccccc1Cl)N1[C@@H]2CNC[C@H]1C2c1ccc(-c2ccccc2)cc1 (stereo partly specified) | 1.2
Cc1ccccc1S(=O)(=O)N1CC(=O)N2[C@H](C1)[C@H](c1ccc(C#CC3CC3)cc1)[C@@H]2CO | 3.2
O=C(c1cnccn1)N1CC(=O)N2[C@H](C1)[C@H](c1ccc(-c3ccc(F)cc3)cc1)[C@@H]2CO | 5.7
COc1cccc(C#Cc2ccc([C@@H]3[C@@H](CO)N4C(=O)CN(C(C)=O)C[C@@H]34)cc2)c1 | -7.5*
CCCNC(=O)N1[C@@H]2CNC[C@H]1C2c1ccc(-c2ccc(C)cc2)cc1 (stereo partly specified) | -3.2*!
O=C(Nc1ccc(C(F)(F)F)cc1)N1[C@@H]2CNC[C@H]1C2c1ccc(-c2ccccc2F)cc1 (stereo partly specified) | 0.6
O=C(NCC1CCCCC1)[C@@H]1[C@@H](CO)[C@@H]2Cn3c(cccc3=O)[C@H]1N2C(=O)c1ccncc1 | 0.48
CC(C)NC(=O)N1[C@H](CO)[C@@H](c2ccccc2)C12CN(Cc1cc(F)cc(F)c1)C2 | 0.49
COc1ccc(C(=O)N2C[C@H]3[C@@H](c4ccccc42)[C@@H](CO)N3C(=O)NC(C)C)cc1 | 2.9
O=C(Nc1cc(F)ccc1F)N1CC(=O)N2[C@H](CO)[C@@H](c3ccc(-c4cccnc4)cc3)[C@H]2C1 | 1.9
CN1c2ccc(Br)cc2[C@H]2[C@H](CCN2C(=O)CN2CCOCC2)[C@@H]1CO | 2.2
CCS(=O)(=O)N1CC2(CN(Cc3ccc4c(c3)OCO4)[C@@H](CO)c3c2c2ccc(OC)cc2n3C)C1 | -0.37
CCCC(=O)Nc1ccc2c(c1)C(=O)N(C)C[C@@H](OC)[C@H](C)CN(Cc1cc(-c3ccccc3)on1)[C@H](C)CO2 | 1.4
O=C(C1CCOCC1)N1CC(=O)N2[C@H](CO)[C@H](c3ccc(-c4cccnc4)cc3)[C@@H]2C1 | -1.1
CN1C(=O)c2cc(NC(=O)c3cccc(F)c3)ccc2OC[C@H]2O[C@@H](CC(=O)NCc3ccccc3Cl)CC[C@H]21 | -0.18
CCC(=O)N[C@@H]1CC[C@@H](CC(=O)NCc2ccccc2F)O[C@@H]1CO | 1.1
CC(C)(O)C#Cc1ccc([C@H]2[C@@H](CO)N3CCCCN(C(=O)c4cccnc4)C[C@@H]23)cc1 | 1.1
CC(=O)NC[C@@H]1[C@H](c2ccc(-c3ccccc3F)cc2)[C@H](CO)N1C(C)=O | 2.9
N#Cc1cccc(-c2ccc(C3[C@H]4CNC[C@@H]3N4C(=O)Nc3cccc(F)c3)cc2)c1 (stereo partly specified) | 0.34
CN1C(=O)c2cc(NS(C)(=O)=O)ccc2OC[C@H]2O[C@H](CC(=O)N3CCOCC3)CC[C@@H]21 | -14*
COc1ccc2c3c([nH]c2c1)[C@H](CO)N(Cc1ccccn1)CC31CN(Cc2cccc(F)c2)C1 | -1.6
CS(=O)(=O)N1[C@@H](C#N)[C@@H](c2ccc(C#CC3CC3)cc2)[C@@H]1CO | 4.7
SMILES | IDE exosite FP
O=C(C1CCCC1)N1CC(=O)N2[C@@H](CO)[C@H](c3ccc(-c4ccccc4F)cc3)[C@@H]2C1 | -5.7*
CN(C[C@H]1N[C@@H](CO)[C@@H]1c1ccc(C2=CCCC2)cc1)C(=O)c1ccccn1 | 4.6
O=C(CN1CCOCC1)N1CCCCN2[C@@H](CO)[C@H](c3ccc(C#Cc4ccccc4F)cc3)[C@@H]2C1 | -9*
COc1cccc(S(=O)(=O)N2CCCCN3[C@H](CO)[C@@H](c4ccc(-c5cccnc5)cc4)[C@@H]3C2)c1 | -3.5*
C/C=C/c1ccc([C@H]2[C@H](CO)N3C(=O)CN(C(=O)c4ccncc4)C[C@@H]23)cc1 | 0.78
COc1ccccc1-c1ccccc1[C@H]1[C@@H](CO)N(C(=O)CN(C)C)[C@H]1C#N | 0.75
N#C[C@@H]1[C@H](c2ccc(-c3ccccc3F)cc2)[C@@H](CO)N1C(=O)C1CC1 | -0.081
COc1cccc(C(=O)Nc2ccc3c(c2)C(=O)N(C)[C@@H]2CC[C@H](CC(=O)N[C@@H](C)c4ccccc4)O[C@@H]2CO3)c1 | -1.3
